# Reference: ChEMBL document CHEMBL2218924, “A broad activity screen in support of a chemogenomic map for kinase signalling research and drug discovery” (Biochem J, 2013)
# Target: G protein-coupled receptor kinase 5 (Homo sapiens) (UniProt P34947)
# Conditions: at 1 µM
# G protein-coupled receptor kinase 5 (Homo sapiens), sequence (P34947 whole entry, looked up): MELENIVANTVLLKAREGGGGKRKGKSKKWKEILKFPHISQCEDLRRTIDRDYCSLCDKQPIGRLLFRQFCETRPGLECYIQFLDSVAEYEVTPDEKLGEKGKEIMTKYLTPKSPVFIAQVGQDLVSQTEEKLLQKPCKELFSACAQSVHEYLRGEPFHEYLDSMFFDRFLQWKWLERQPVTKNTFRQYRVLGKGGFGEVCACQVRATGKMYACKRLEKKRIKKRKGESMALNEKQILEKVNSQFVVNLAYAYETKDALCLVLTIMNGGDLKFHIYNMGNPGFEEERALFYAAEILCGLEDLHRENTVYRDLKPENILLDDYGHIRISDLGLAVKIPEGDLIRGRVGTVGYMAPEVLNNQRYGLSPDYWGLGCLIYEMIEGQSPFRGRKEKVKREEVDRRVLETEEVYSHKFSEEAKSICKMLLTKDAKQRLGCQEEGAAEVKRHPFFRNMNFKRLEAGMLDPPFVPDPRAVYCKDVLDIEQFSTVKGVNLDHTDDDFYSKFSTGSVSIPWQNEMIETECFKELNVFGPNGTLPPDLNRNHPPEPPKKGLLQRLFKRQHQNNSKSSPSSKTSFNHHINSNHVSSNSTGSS
row,SMILES,residual activity
1,O=C1c2ccccc2-[n+]2ccc3c([nH]c4ccccc43)c21,91%
2,NC(=O)c1ccc2[nH]c(-c3ccc(Oc4ccc(Cl)cc4)cc3)nc2c1,93%
3,COc1cc2ncnc(Nc3ccc(NC(=O)c4ccccc4)cc3)c2cc1OC,105%
4,CCC(=O)Nc1ccc2ncnc(Nc3cccc(Br)c3)c2c1,114%
5,c1ccc(-c2n[nH]c3c2oc2ccccc23)cc1,91%
6,O=C1Nc2cc(Br)ccc2/C1=C1/Nc2ccccc2/C1=N\O,89%
7,Cc1nc(-c2ccccc2)c(-c2ccncc2)o1,104%
8,CCN(CC)CCNC(=O)c1c(C)[nH]c(/C=C2\C(=O)Nc3ccc(Cl)cc32)c1C,68%
9,Nc1cccc(-c2cc3c(Oc4cccc(O)c4)ncnc3[nH]2)c1,92%
10,COc1ccc(S(=O)(=O)N(CCO)c2ccccc2CN(C)C/C=C/c2ccc(Cl)cc2)cc1,97%
11,C[C@@H](N)[C@H]1CC[C@H](C(=O)Nc2ccncc2)CC1,92%
12,CC[n+]1c(/C=C/N(C)c2ccccc2)n(-c2ccccc2)c2ccc(-c3nc4ccccc4s3)cc21,108%
13,COc1cc2ncnc(Nc3ccc(Oc4ccccc4)cc3)c2cc1OC,90%
14,CC(C)[C@H](CO)Nc1nc(Nc2cc(N)cc(Cl)c2)c2ncn(C(C)C)c2n1,89%
15,Nc1ncnc2c1c(-c1ccc(Oc3ccccc3)cc1)cn2C1CCCC1,103%
16,CC(C)n1cnc2c(NCc3ccccc3)nc(NCCCO)nc21,101%
17,CC(C)(C)c1nc2c3ccc(F)cc3c3c(=O)[nH]ccc3c2[nH]1,72%
18,NC(=O)Nc1sc(-c2ccc(F)cc2)cc1C(N)=O,93%
